Assay outcomes as filed in PubChem BioAssay.
VP16 counter = VP16 counterscreen qHTS for inhibitors of ROR gamma transcriptional activity; Drosophila S2 Gal4-VP16 UAS-luciferase, luminescence, 20 h; Potency, µM (highest dose often 53.6 µM), inactives show at the top dose activity, negative = inhibition, usual class: inhibitors; 310,000 compounds, 3.5% hits; AID 2546, 2010;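 also: Gal4-VP16 expression switched on by copper sulfate through the metallothionein promoter; nearly all actives have a fitted effect of over 50% in size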
Sfp PPTase inh = qHTS Assay for Inhibitors of Bacillus subtilis Sfp phosphopantetheinyl transferase (PPTase). Potency, µM, for inactives: largest response in the series, negative = inhibition, actives largely listed as inhibitors. 310,000 compounds, 3.5% hits. 4'-phosphopantetheinyl transferase ffp (Bacillus subtilis), Q9F4F7. Biochemical Sfp PPTase activity, qHTS. AID 1490, 2009;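 also: the enzyme is Sfp with the accession as filed and its product quenches rhodamine fluorescence; 0% = enzyme reaction without inhibitor and -100% = no enzyme wells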
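With Hepes-Na pH 7.6 buffer containing 10 mM MgCl2, Sfp (15 nM) modified BHQ-2-YbbR (12.5 uM) using rhodamine-CoA (5 uM). Two reads 30 minutes apart at 525/598 nm yielded each well's rate.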
ALDH1A1 block = qHTS Assay for Inhibitors of Aldehyde Dehydrogenase 1 (ALDH1A1). 220,000 compounds, 7.3% hits. Potency, µM (series often up to 75.3 µM), for the others: top-dose activity, negative = inhibition, actives largely listed as inhibitors. Purified ALDH1A1, NADH fluorescence, propionaldehyde substrate. Aldehyde dehydrogenase 1A1 (Homo sapiens), P00352; active = well fitted inhibition curve with a large enough effect, not every such curve was filed as active; inconclusive = small, poorly fitted or top-dose-only effect, or another doubt; inactive = no such curve, though single readings can be large or run the other way;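 also: plate controls were no enzyme wells and a reference inhibitor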
PLK1 PBD block = qHTS for Inhibitors of PLK1-PDB (polo-like kinase 1 - polo-box domain): Primary Screen | 360,000 compounds, 2.8% hits | Potency, µM, for the others: max response, negative = inhibition, actives largely listed as inhibitors | AID 720504, 2013 | Plk1 PBD binding of FITC phosphopeptide, fluorescence polarization; also: series mostly up to about 57 µM; nearly all actives have a fitted effect of over 65% in size
RORg inh = qHTS for inhibitors of ROR gamma transcriptional activity | Drosophila S2 Gal4-RORgamma UAS-luciferase reporter, 20 h | Potency, µM (titrated, usually from 53.6 µM), for inactives: at the top dose activity change, negative = inhibition, most hits filed as inhibitors | 310,000 compounds, 5.4% hits | AID 2551, 2010; also: nearly all actives have a fitted effect of over 60% in size
Target sequence (P51450 whole entry, looked up, the tested form may be a part): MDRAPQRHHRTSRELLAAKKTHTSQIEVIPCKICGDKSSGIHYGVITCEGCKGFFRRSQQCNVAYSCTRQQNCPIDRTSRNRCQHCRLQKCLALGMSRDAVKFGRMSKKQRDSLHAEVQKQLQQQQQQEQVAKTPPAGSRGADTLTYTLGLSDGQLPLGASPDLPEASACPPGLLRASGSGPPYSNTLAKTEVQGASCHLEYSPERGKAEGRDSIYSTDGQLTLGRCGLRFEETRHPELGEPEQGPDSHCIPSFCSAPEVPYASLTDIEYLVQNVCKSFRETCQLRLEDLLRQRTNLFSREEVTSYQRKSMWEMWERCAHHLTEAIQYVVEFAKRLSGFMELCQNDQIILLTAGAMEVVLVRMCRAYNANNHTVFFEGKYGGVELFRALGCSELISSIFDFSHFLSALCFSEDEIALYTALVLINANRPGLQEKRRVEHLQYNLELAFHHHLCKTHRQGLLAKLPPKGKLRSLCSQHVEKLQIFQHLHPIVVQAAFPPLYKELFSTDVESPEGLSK
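Stably transfected Drosophila Schneider cells are the test system, with ROR gamma fused to Gal4 and luciferase under UAS control; luminescence is read after 20 hr of 700 uM copper sulfate induction at ambient temperature.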
* marks the source's active call; other numbers are inactive results; ? = inconclusive; / = not tested or not shown; [ ] = another dose, or the depositor's remark. Sampled rows, rich in hits. Any-hit rate of the full collection: about 12%. Unless noted, calls follow the shape of the dose curve; as a rule, active = well fitted curve in the direction sought with a large enough effect; inconclusive = small, poorly fitted or top-dose-only effect, or another doubt; inactive = no such curve, though single readings can be large; an effect the other way counts as inactive or inconclusive. Unless noted, % is scaled to controls: 0 for no effect and ±100 for the full control effect; potency is read from the fitted curve at half-maximal effect.

SMILES	VP16 counter	Sfp PPTase inh	ALDH1A1 block	PLK1 PBD block	RORg inh
O=C(O)C1=C(C(=O)O)C2C=CC1C2	/	/	/	-11%	/
COc1ccc2c(c1)C(=O)[C@@H](OC(=O)NCc1ccco1)[C@H](c1ccc(OC)c(Br)c1)O2	2%	4%	?	/	0%
CCCCC#CC1C=CC(Oc2cc(OC)c(OC)c(OC)c2)C(COC(=O)OCC)O1 (stereo not drawn)	-5%[10 µM]	-15%	-4%[13.5 µM]	/	32%[10 µM]
Cc1ccc(C(=O)NNC2=Nc3cccc4cccc2c34)cc1	1.4µM*	4%	2%	1%	0.89µM*
CCCCc1ccc(S(=O)(=O)NC(=O)C2(C)CCN2C(=O)CCc2cccs2)cc1 (stereo not drawn)	/	/	/	0%	/
O=C(Nc1ccc2c(c1)OCCO2)C1CC(c2ccccc2Cl)=NO1 (stereo not drawn)	13%	3%	/	-10%	-27%
COc1ccc(OC)c(N/C=C/C(=O)c2ccccc2)c1	5µM*	-20%	/	-8%	4.5µM*
O=C1c2cccnc2C(Nc2ccc(F)c(Cl)c2)N1Cc1cccs1 (stereo not drawn)	9%	-10%	11µM*	-14%	19%
CC(=O)Nc1nc(-c2ccccc2)c(-c2ccccc2)o1	?	7%	?	-10%	13µM*
COc1ccccc1N(C)S(=O)(=O)c1ccc(C(=O)OCC(=O)N(C)c2ccccc2)cc1	8%	-15%	32µM*	4%	20%
COc1ccccc1/C=N/NC(=O)c1cccc2ccccc12	7%	13%	/	15µM*	-40%[1.91 µM]
O=C(NCCc1cccs1)Nc1nnc([C@H]2C[C@H](O)[C@@H](CO)O2)s1	/	/	/	0%	/
COCCn1cnc2c(c1=O)c1nc3ccccc3nc1n2/N=C/c1ccc(OC)c(OC)c1	-18%	31%	0%	-3%	27%
CCCN1CCN(C(=S)NCc2ccc(Cl)cc2)CC1	-8%	8%	-5%	-8%	-8%
C=CCNC(=O)c1oc2ccc(S(=O)(=O)N3CCC4(CC3)OCCO4)cc2c1C	10%	5%	/	1%	2%
COC(=O)c1sccc1NC(=O)c1cccc(OC)c1	?	-16%	-7%	19µM*	-10%
Cn1c(C2CCCCC2)nc2ccccc21	?	17%	/	-5%	11µM*
C[N@@+]1(CC[N@@+]2(C)CCC[C@H]2c2cccnc2)CCC[C@@H]1c1cccnc1	/	/	7%[13.5 µM]	/	/
COC(=O)[C@@]12C[C@@H](CC(=O)NCCC(C)C)C(=O)N(Cc3cccc4ccccc34)C1=CCC(C)(C)C2	/	/	/	-11%	/
Cn1nnnc1SCC(=O)N1c2ccccc2Sc2ccccc21	2%	-4%	5%	-1%	6%
COc1ccc(C=O)cc1Cn1cnc2c(cnn2C)c1=O	-2%	7%	?	?	1%
COc1cc2ccccc2cc1C(=O)NNC(=O)c1ccccc1O	?	17%	/	/	11µM*
COc1cccc(C(=O)/C=C/c2ccc(SC)cc2)c1	-2%	-6%	16µM*	-3%	-25%
NNC(=O)c1ccc(COc2ccccc2)cc1	?	-2%	2.2µM*	-3%	-40%
CCOC(=O)c1ccc2c(c1)N(CC)C(=O)c1ccccc1S2	-4%	-13%	/	-1%	-4%
SMILES	VP16 counter	Sfp PPTase inh	ALDH1A1 block	PLK1 PBD block	RORg inh
O=C(CN1CCOCCOCCOCC1)Nc1ccccc1	-1%	13%	?	-9%	1%
CC1(C)S[C@@H]2[C@H](C(=O)O)N=C(Cc3ccccc3)N2[C@H]1C(=O)O	/	/	0%[13.5 µM]	/	/
CC(C)CCn1c(Sc2nc3ccccc3s2)nc2c1c(=O)[nH]c(=O)n2C	1%	11%	11µM*	-12%	-18%
CN(C)CCN(c1ccccn1)c1ccccn1	/	/	8%[13.5 µM]	/	/
CCN(CC)c1ccc(CNc2nc3ccccc3n2CCN2CCOCC2)cc1	-14%	13%	?	-5%	11µM*
CCS(=O)(=O)C1=NN2C(=N)/C(=C\c3ccc(SCc4ccco4)o3)C(=O)N=C2S1	6%	20µM*	1.8µM*	?	-24%
OC1C2COC(O2)[C@H](O)C1O (stereo partly drawn)	-2%	13%	6%	/	3%
Cc1ccccc1C(=O)c1c[nH]c(C(N)=O)c1	5%	11%	7.9µM*	4%	8%
c1coc(-c2nn3c(Cn4nnc5ccccc54)nnc3s2)c1	7%	45µM*	10µM*	27µM*	-25%
O=C(Cc1ccc(Cl)cc1)Nc1ccncc1	2.8µM*	13%	10%	-1%	?
CCCOC(=O)c1ccccc1O	2%	12%	/	/	8%
Cc1ccc(-c2cc(C(=O)n3cnc4ccccc43)c3ccccc3n2)cc1C	13µM*	9%	?	-6%	10µM*
Cc1cc(C)nc(NS(=O)(=O)c2ccc(NC(=O)c3ccc(O)cc3O)cc2)n1	7%	1%	/	0%	28%
Cc1ccccc1-n1c(-c2ccc(Br)o2)n[nH]c1=S	/	/	/	-3%	/
O=C(NC(=S)Nc1ccccc1O)c1cncc(Br)c1	/	/	/	-13%	/
O=C1C=C(NC2=CC3OC(c4ccccc4)OCC3OC2=O)CCC1 (stereo not drawn)	10µM*	-39%	-9%	-10%	10µM*
CNc1c2cccc(C)c2nc2c(C(=O)NCCN(C)C)cccc12	/	/	/	17µM*	/
Clc1ccc(Nc2nc(C3CC3)cs2)cc1	2%	?	?	-16%	-45%
Cc1cccc(C)c1NC(=O)C1(C)CN(S(C)(=O)=O)CC(=O)N1Cc1ccco1 (stereo not drawn)	/	/	/	-2%	/
COc1ccc(-c2nn(-c3ccccc3)cc2/C=N/NC(=O)c2cccc(S(=O)(=O)Nc3ccccc3Cl)c2)cc1	1.8µM*	25%	?	-2%	1.8µM*
COC(=O)c1cccc(-c2ccc(C(c3c(C)[nH][nH]c3=O)c3c(C)[nH][nH]c3=O)o2)c1	-15%	8.9µM*	6.3µM*	24µM*	11µM*
COCCn1cnnc1SCC(=O)Nc1cccc(S(=O)(=O)N2CCCCCC2)c1	-2%	-5%	?	-1%	23%
NC(N)=NC(N)=Nc1ccc(C(=O)O)cc1	/	/	-15%[13.5 µM]	/	/
Cc1occc1C(=O)N/N=C/c1ccc(Br)s1	10µM*	-3%	-2%	-12%	6.3µM*
N/C(=N\N=C\c1ccc(Cl)cc1)N/N=C/c1ccc(Cl)cc1	-16%	79µM*	/	/	14µM*
CNCCOc1nc(N2CCOCC2)nc(C)c1[N+](=O)[O-]	3%	5%	13%	-3%	-6%
